Results as given in PubChem BioAssay AID1851 (National Center for Advancing Translational Sciences (NCATS), 2009).
Where “and” joins values, the source holds several entries; their conditions need not be identical. Equal entries are not always repeated. Out of some 16,000 compounds screened, about 5,700 (36%) were called active. Inconclusive results (about 24%) are left out. The call rests on the fitted dose curve; in most records, active means well fitted curve in the direction sought with a large enough effect; inconclusive means small, poorly fitted or top-dose-only effect, or effect the other way; inactive means no such curve, though single readings can be large or run the other way. The list shows a part of the results. More than one record can exist for a structure, and the calls need not agree.

target: Cytochrome P450 1A2 (Homo sapiens) (UniProt P05177); test: Cytochrome panel assay with activity outcomes; details: recombinant CYP, pro-luciferin dealkylation, luminescence, p450-cyp1a2; series mostly up to 57.1 µM; activity, negative = inhibition: at the top concentration
Sequence (P05177 whole entry, looked up): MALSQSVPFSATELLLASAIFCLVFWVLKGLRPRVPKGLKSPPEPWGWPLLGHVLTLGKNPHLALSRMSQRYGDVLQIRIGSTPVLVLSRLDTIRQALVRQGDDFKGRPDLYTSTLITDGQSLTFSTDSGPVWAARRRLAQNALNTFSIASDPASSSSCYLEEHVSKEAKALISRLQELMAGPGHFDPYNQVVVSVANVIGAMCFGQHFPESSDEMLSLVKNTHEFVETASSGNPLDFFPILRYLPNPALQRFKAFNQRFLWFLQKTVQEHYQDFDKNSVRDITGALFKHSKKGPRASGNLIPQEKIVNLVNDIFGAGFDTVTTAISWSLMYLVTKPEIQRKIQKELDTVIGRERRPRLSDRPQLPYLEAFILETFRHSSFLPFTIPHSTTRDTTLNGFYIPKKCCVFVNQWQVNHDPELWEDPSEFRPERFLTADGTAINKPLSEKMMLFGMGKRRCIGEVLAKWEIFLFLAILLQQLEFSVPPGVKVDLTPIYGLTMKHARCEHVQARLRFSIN
On the % scale 0 is the no-effect control and ±100 the full control effect.

activity, negative = inhibition, inactive:
Cc1ccc(S(=O)(=O)N[C@H]2COC(=O)[C@@H](Cc3ccccc3)NC(=O)[C@@H](C)COC(=O)C/C=C\[C@@H]2C)cc1 -7.75% [at 11.4 µM] and -3.67% [at 11.4 µM]
CCCC1S/C(=N/N=C/c2ccc(OC)cc2)N(Cc2ccc(OC)cc2)C1=O (stereo not given) -28.8%
CN(Cc1ccccc1)S(=O)(=O)c1ccc(OCC(=O)N2CCOCC2)cc1 -10.9%
CC1=NN(c2ccccc2)C(=O)C1C(=O)c1ccc(Cl)cc1 (stereo not given) 1.73%
OCCNc1ncnc2nc[nH]c12 -5.82% [at 11.4 µM]
CO[C@@H](C(C)C)[C@@H](C)[C@@H]1OC(=O)C[C@@H]1O -5.03% [at 11.4 µM]
CCS(=O)(=O)N(C)[C@@H]1c2cc(C#N)ccc2OC(C)(C)[C@H]1O -4.66%
CCOC(=O)C(C)CC(C)C(=O)N1CCOCCN(C(=O)C(C)CC(C)C(=O)OCC)CCOCC1 (stereo not given) 1.57%
Cc1ccc(C(=O)Nc2ccc(C(=O)/C=C/c3cccs3)cc2)cc1 -9.32%
NS(=O)(=O)c1cc(C(=O)O)cc(N2CCCC2)c1Oc1ccccc1 -3.4% [at 25.6 µM]

AC50, inactive and 20 µM (active):
CC1=C(\C=C/C(C)=C/C=C\C(C)=C\C(=O)O)C(C)(C)CCC1

AC50, active:
Cc1c(CC(C)(C)C(=O)O)n(Cc2ccc(Cl)cc2)c2ccc(F)cc12 15800 nM
OCCNc1nc(NCCC2=CCCCC2)nc(N2CCOCC2)n1 708 nM
O=C(CSCc1ccccc1Cl)NN1C(=O)c2ccccc2C1=O 14100 nM
O=C1/C(=C\c2ccc(Br)o2)SC(=Nc2ccccc2)N1c1ccccc1 126 nM
CC1=NN(C(=O)c2ccncc2)C(=O)[C@@H]1N=Nc1ccc2ccccc2c1 158 nM
Cc1ccc(C)c(Nc2nc3nonc3nc2N2CCOCC2)c1 5010 nM
FC(F)(F)c1nc2ccccc2nc1N/N=C\c1ccccc1 562 nM
FC(F)(F)c1nc2ccccc2nc1N/N=C/c1ccc(Cl)cc1 1410 nM
Cc1noc(C)c1-c1cc(NCc2cccnc2)ncn1 1000 nM
Cc1cccc(CNc2cc(-c3c(C)noc3C)ncn2)c1 1000 nM
Cc1noc(C)c1-c1cc(NCc2ccccc2)ncn1 5010 nM
COc1ccccc1CNc1cc(-c2c(C)noc2C)ncn1 5010 nM
Cc1noc(C)c1-c1cc(NCc2cccs2)ncn1 794 nM
Cc1ccc(C(=O)/C=C/c2c[nH]c3ccccc23)cc1 5620 nM
